Hits are enriched below; roughly 6% of the tested compounds scored in any of these assays.
D1 ag: human D1 receptor agonism; P21728; HEK293 T-REx D1 cells, calcium flux, agonist mode; activation, % at 2 µM; 1% of 360,000 active; AID 504660; in the data active means activation above about 30%; further: 0% is about no effect
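Inducible HEK293 T-REx D1 cells, force-coupled to calcium signalling, were plated at 4000 cells/well with tetracycline and held overnight at 30 C. After no-wash calcium dye loading, compound-evoked calcium rise over 180 s flagged agonists.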
D1 PAM: potentiators of human D1 dopamine receptor. HEK293 TREx D1 cells, calcium flux, dopamine EC20 potentiation. 0.036% of 360,000 active. AID 504651. P21728. potentiation, % at 10 µM; in the data active means potentiation above about 30%; further: 0% is about no effect
D1 antagonist: blocks dopamine activation of the human D1 receptor; HEK293 TREx D1 cells, calcium flux, dopamine EC80; hits give low values; activity change, negative = inhibition, % at 10 µM; 3.2% of 360,000 active; AID 504652; in the data active means activity change below about -30%; further: on the % scale 0 is the no-effect control and ±100 the full control effect
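Tetracycline-induced HEK293 Trex D1 cells, force-coupled to calcium, dye-loaded; compounds added and read 180 s, then EC80 dopamine added and calcium flux tracked kinetically another 180 s.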
DRD3 agonist: activates the human D3 dopamine receptor. AID 652048. P35462. D3R DiscoveRx beta-arrestin cells, luminescence, 90 min. max activation, %. 0.58% of 410,000 active; in the data active means max activation above about 30%; further: 0% is about no effect
Target sequence (P35462 whole entry, looked up): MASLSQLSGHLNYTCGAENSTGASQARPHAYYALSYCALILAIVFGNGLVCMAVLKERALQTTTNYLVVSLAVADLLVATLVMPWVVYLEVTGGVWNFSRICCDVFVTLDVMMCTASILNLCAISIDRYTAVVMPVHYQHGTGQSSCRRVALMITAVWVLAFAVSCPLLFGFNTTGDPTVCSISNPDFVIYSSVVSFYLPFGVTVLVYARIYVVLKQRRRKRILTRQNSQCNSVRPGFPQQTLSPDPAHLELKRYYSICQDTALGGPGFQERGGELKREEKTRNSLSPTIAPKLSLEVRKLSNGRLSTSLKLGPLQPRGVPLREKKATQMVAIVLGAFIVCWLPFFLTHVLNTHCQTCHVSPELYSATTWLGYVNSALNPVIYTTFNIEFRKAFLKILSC
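Agonist mode: compounds and dopamine controls were applied to plated cells for 90 min at 37 degrees C after an overnight attachment at 1500 cells/well. Luminescent read-out followed 30 - 60 minutes at room temperature with DiscoveRx detection reagent.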
DRD3 antagonist: blocks the human D3 dopamine receptor; AID 652054; 2.5% of 360,000 active; max response, negative = inhibition, %; P35462; D3R cells, DiscoveRx beta-arrestin luminescence, antagonist mode; hits give low values; in the data active means max response below about -50%; inconclusive means no clear call, values can overlap the other calls; further: on the % scale 0 is the no-effect control and ±100 the full control effect
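Cells plated overnight at 1500 cells/well, then exposed to library compounds with dopamine controls for 90 minutes at 37 degrees C. DiscoveRx reagent added for 30–60 minutes at room temperature; luminescence read, quantitative HTS format.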
The depositor's hits bear a star; ? = inconclusive; / = not tested or not shown.

SMILES	D1 ag	D1 PAM	D1 antagonist	DRD3 agonist	DRD3 antagonist
CCCN1C2CCCC1CC(NC(=S)Nc1cccc(C)c1)C2 (configuration not stated)	1	-11	3	3	6
Cc1ccc(Sc2ccc(CN3CCCCC3)cc2[N+](=O)[O-])cc1	0	-2	-12	-1	-106*
COc1ccc(C2C(=O)N(C3CCCCC3)CC(=O)N2CCc2ccc(C)cc2)cc1OC (configuration not stated)	-3	-1	21	-17	/
Cc1ccc(NC(=S)NC(=O)Cc2ccccc2)c(O)c1	33*	0	-10	6	0
CCOC(=O)c1cc(-c2ccc(F)cc2)n(CCC(=O)Nc2nc3ccc(OC)cc3s2)c1C	2	-3	9	-4	/
OCCNCC(O)Cn1c2ccccc2c2ccccc21 (configuration not stated)	3	-3	4	-5	-6
CN(C)c1ccc(/C=C2\SC(N3CCCCC3)=NC2=O)cc1	37*	29	-17	2	0
O=C(N/N=C/c1cccc(F)c1)c1c(O)c2c([nH]c1=O)CCCC2	1	-5	-50*	-4	0
COc1ccc(N2CCN(CC(=O)Nc3ncc(C)s3)CC2)cc1	0	2	6	4	6
CCc1ccc(OCC(=O)NCc2nc(-c3cccc(C)c3)no2)c(Br)c1	38*	-2	8	-24	/
CN1CCN(C2=Nc3ccccc3Sc3ccc(Cl)cc32)CC1	/	/	/	-22	/
COc1ccc(S(N)(=O)=O)cc1C(=O)NCCCN1CCN(c2ccc(C)cc2)CC1	3	-20	-42*	-10	-71*
CC(=O)OCCn1c2nc(=O)[nH]c(=O)c-2nc2cc(C)c(C)cc21	482*	30	5	-5	0
COc1ccc(NC(=O)CSc2n[nH]c(N)n2)c([N+](=O)[O-])c1	1	0	-11	-4	-92*
CCOC(=O)c1c(NC(=O)C2=C(C)NC(=S)NC2c2ccc(C)cc2)sc(C)c1C (configuration not stated)	1	-3	21	-13	-53*
CCCOc1ccc(CCc2n[nH]c(=S)n2Cc2ccccc2)cc1	4	-3	-43*	0	-55*
CCOC(=O)c1sc2ccccc2c1S(=O)(=O)Nc1ccc(CC)cc1	5	-4	19	-15	/
CCC1CN(C(=O)N2CCC(C(=O)N3CCN(c4ccccc4F)CC3)CC2)c2ccccc2O1 (configuration not stated)	2	1	0	12	/
Clc1ccc(CNCCCSc2ncccn2)cc1Cl	10	0	2	1	-67*
CN1C(=O)c2ccccc2Sc2ccc(NC(=O)NCc3cccc(Cl)c3)cc21	-1	0	-5	-16	/
CCC(=O)N(CC)c1nc(-c2ccc(OC)cc2)cs1	113*	-1	-47*	4	81
O=C1CCc2cc(S(=O)(=O)N3CCC(C(=O)Nc4nccs4)CC3)ccc2N1	4	0	17	0	0
COC(=O)c1cc(CNC(=O)c2ccc(O)c(Cl)c2)ccc1OC	1	-3	7	1	-7
C[C@@H]1CCC(=O)N(C[C@@H](C)CSc2ccc(Br)cc2)CC1	-1	-1	-51*	0	6
CC1(C)OC(C)(C)/C(=C\c2ccc(OCC(N)=O)cc2)C1=O	4	1	-66*	5	6
SMILES	D1 ag	D1 PAM	D1 antagonist	DRD3 agonist	DRD3 antagonist
CCOC(=O)c1sc(NC(=S)NC(=O)CC(C)C)cc1C	4	-8	2	8	-78*
CC(C)CN(CC(C)C)C(=O)COc1ccccc1C(N)=O	4	-1	-35*	-1	22
N#Cc1cc(C(=O)c2ccccc2O)cn(-c2nccs2)c1=O	553*	18	44	1	1
CCOc1ccccc1OCCN1CCCC1	6	-1	-34*	-9	2
COc1ccc(-c2c(C)nn3c(C(F)(F)F)cc(C)nc23)cc1OC	2	1	-56*	-2	/
CC(C)(C)c1ccc(-c2nc3cc(NC(=O)c4cccc(Br)c4)ccc3o2)cc1	2	-1	9	-11	/
COc1cc(-c2noc(-c3ccc(NCC4CCCO4)c([N+](=O)[O-])c3)n2)cc(OC)c1OC (configuration not stated)	9	-4	-7	12	/
O=C1NCC(COCc2ccccc2)O1 (configuration not stated)	0	-4	-2	4	-16
OCCNCCOc1ccccc1-c1ccccc1	2	-4	/	-24	-76*
COc1ccc(CCNC(=O)Nc2cccc([N+](=O)[O-])c2)cc1	15	-6	-34*	-14	-20
CCOC(=O)C1=C(CS(=O)(=O)c2ccc(F)c(C)c2)NC(=O)NC1c1ccccc1OC (configuration not stated)	-1	-1	11	-8	/
O=C(NC1CC2CCCC(C1)N2Cc1ccccc1)C1CCCCC1 (configuration not stated)	0	-4	2	-5	-65*
Cc1ccc(C(C)C)c(OCC(=O)NCC2(N(C)C)CCCCC2)c1	3	0	6	-8	/
COc1cccc(NC(=O)CCCCCN2C(=O)[C@@H]3Cc4ccccc4CN3C2=O)c1	6	-3	-14	1	-1
CCc1nn2c(-c3ccccc3OC)ccnc2c1-c1ccc(F)cc1	1	-6	-7	1	/
c1ccc(COc2ccccc2CNC23CC4CC(CC(C4)C2)C3)cc1	49*	-4	5	-5	-5
CCC1CCCCN1CC(=O)N1CCCc2c1c(=O)oc1ccc(OCc3ccccc3)cc21 (configuration not stated)	4	-2	27	-15	/
COc1ccc(C2=C(C)C(N3CCC(C(=O)Nc4cc(C)ccc4C)CC3)=NS2(=O)=O)cc1	6	-7	-11	7	/
COc1cc2c(C(=O)NCCCN3CCN(c4cccc(Cl)c4)CC3)cn(C)c(=O)c2cc1OC	-1	-5	10	31*	-56*
COc1cc(OC)c(NC(=O)NCCn2nnc3cc(S(=O)(=O)N(C)C)ccc32)cc1Cl	-2	1	-12	7	/
Cc1ccc(S(=O)(=O)N2CCCCC2)cc1NC(=O)CNCc1ccco1	6	-4	-4	38*	1
O=S(=O)(O)CC(S)CS (configuration not stated)	/	/	/	1	/
CC1(C)Cc2cccc(OCC(=O)N3CCN(c4ccccc4F)CC3)c2O1	4	-4	-69*	0	6
COc1ccc(Cn2c(=O)c3oc4ccccc4c3n(CC(=O)Nc3c(C)cccc3C)c2=O)cc1	1	-3	-1	11	/

Screening results: PubChem, National Center for Advancing Translational Sciences (NCATS)
